# High-throughput results: PubChem BioAssay, several laboratories
# TAG inh: reduces triacylglycerol accumulation in H9c2 cells | Nile Red lipid (TAG) fluorescence; cells loaded with 200 µM oleic acid | inhibition, % at 12.5 µM | hit rate 0.66% among 230,000;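 active = pattern-corrected inhibition of lipid staining of at least 50% with the nuclear-stain viability signal not falling by more than 50%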;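 note: 0% = DMSO wells and 100% = triacsin C control wells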
# COUP-TFII inh: inhibitors of human COUP-TFII (NR2F2); HEK293T NGFI-A luciferase reporter, luminescence; inhibition, % at 8.6 µM; hit rate 0.7% among 370,000;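 active = inhibition above a per-plate cutoff, mean inhibition of test wells between control levels plus 3 SD, cut at about 38% in these data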;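 note: cells cotransfected with COUP-TFII expression vector driving the NGFI-A reporter; 0% = median of COUP-TF2 test wells and 100% = reporter-only cells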
# Target sequence (P24468 whole entry, looked up): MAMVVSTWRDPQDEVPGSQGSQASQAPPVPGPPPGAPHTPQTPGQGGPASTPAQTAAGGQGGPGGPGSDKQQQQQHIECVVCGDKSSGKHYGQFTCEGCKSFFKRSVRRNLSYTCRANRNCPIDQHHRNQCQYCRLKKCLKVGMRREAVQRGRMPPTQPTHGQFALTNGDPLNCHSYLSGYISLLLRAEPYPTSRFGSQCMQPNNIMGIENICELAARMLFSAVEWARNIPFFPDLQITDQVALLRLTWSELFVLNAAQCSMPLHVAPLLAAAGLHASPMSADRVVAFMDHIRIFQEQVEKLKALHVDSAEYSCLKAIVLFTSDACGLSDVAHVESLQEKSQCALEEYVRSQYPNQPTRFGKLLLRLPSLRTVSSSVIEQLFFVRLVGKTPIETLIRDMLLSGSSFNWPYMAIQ
# Gli-Sufu block: blocks Gli-Sufu signaling in a luciferase reporter; Sufu-KO-LIGHT fibroblasts, Gli luciferase reporter luminescence; inhibition, % at 5 µM; hit rate 0.74% among 340,000;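 active = inhibition above about 55%, limit read from the data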;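 note: 0% = DMSO-treated cells and 100% = wells with medium but no cells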
# Jurkat NFkB inh: inhibitors of the PMA/ionomycin-induced NF-kB reporter in Jurkat cells; AID 435003; PMA/ionomycin-induced NF-kB luciferase reporter, luminescence; inhibition, % at 4 µM; hit rate 0.53% among 330,000; in the data active = inhibition above about 50%
# 697 NFkB inh: inhibitors of the PMA/ionomycin-induced NF-kB reporter in 697 B cells; 697 B-cell NF-kB luciferase reporter, 16 h; hit rate 0.33% among 330,000; inhibition, % at 4 µM; in the data active = inhibition above about 35%
# H9c2 protect: myocardial damage modulation in H9c2 cells | H9c2 cardiomyocytes, H2O2 injury protection, ATPLite, 2 h | protection from H2O2 cell death, % at 20 µM | hit rate 0.63% among 360,000;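 active = compounds giving at least 50% protection of heart cells from peroxide-induced death in the single-dose screen, raw or plate-pattern-corrected value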;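 note: 0% = DMSO wells with peroxide and 100% = DMSO wells without peroxide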
# VP16 Luc counter: inhibits VP16 reporter, flagging COUP-TFII antagonist hits | shares compounds with COUP-TFII inh | HEK293 Gal4-VP16 luciferase reporter, luminescence | inhibition, % at 8.5 µM | hit rate 25% among 2,500 | AID 687007; in the data active = inhibition above about 13%
# NR2F2 inh conf: confirmation of human COUP-TFII (NR2F2) inhibitors | HEK293 NGFI-A luciferase reporter, luminescence | inhibition, % at 8.5 µM | shares compounds with COUP-TFII inh | AID 687008 | hit rate 45% among 2,500;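 active = mean inhibition over three repeats above a set limit taken from the earlier primary screen, cut at about 38% in these data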;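 note: 100% = cells given the luciferase reporter alone without the COUP-TF2 vector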
# Active calls of the source: *; . = no result shown. Shown are actives, neighbours in structure and some others; about 2.6% of the full set was active somewhere.
SMILES,TAG inh,COUP-TFII inh,Gli-Sufu block,Jurkat NFkB inh,697 NFkB inh,H9c2 protect,VP16 Luc counter,NR2F2 inh conf
COc1ccccc1NC(=O)Cn1c(C)cc(=O)c2cccc(OC)c21,2.5,50.8*,42.7,23.7,-63.0,-5.2,7.7,41.8*
CC(=O)Nc1ccc(OCC(=O)Nc2ccc(Cl)c(S(=O)(=O)N3CCOCC3)c2)cc1,-30.2,64.6*,.,27.6,-3.8,-8.0,7.3,43.7*
COc1cc2c(cc1OC)C(c1c(Cl)cccc1Cl)=NCC2,.,72.3*,.,.,.,0.5,12.0,57.7*
COC(=O)[C@H](C(C)C)N1Cc2nnn(Cc3ccccc3)c2C=CS1(=O)=O,.,6.8,.,.,.,.,.,.
COc1ccc(/C=C2\CCc3ccccc3C2=O)cc1OC,.,-47.0,-19.7,0.2,-86.9,-4.0,.,.
COc1ccc(/C=C/c2nc3ccccc3n2C)cc1,-9.7,63.7*,44.7,-31.0,-91.3,-24.0,7.0,39.4*
N#Cc1nc(N2CCCC2)nc(N2CCCC2)n1,-2.8,46.8*,5.9,25.2,-4.6,-7.2,-5.9,33.5
CCn1c(=O)n2n(c1=O)[C@]1(C=C(C)C2)CN(Cc2ccc(OC)cc2OC)C(NC(=O)c2ccccc2)=N1,.,-10.3,.,.,.,.,.,.
CCCOc1ccc(C(=O)Nc2cccnc2)cc1,.,-23.9,0.1,-66.1,9.3,-4.8,.,.
O=S1(=O)c2c(cccc2N2CCC[C@H]2CO)OCCCN1C1CC1,.,-21.4,.,.,.,.,.,.
O=C(O)c1ncc(-c2ccccc2)cn1,.,-16.2,2.7,-5.3,-7.0,-1.3,.,.
COc1c(C(O)CC(C)C)ccc2c1C(=O)OCc1cc(C)cc(O)c1O2 (stereo not drawn),.,38.4*,8.6,5.7,-5.8,-9.7,2.5,19.2
O=C(Nc1ccccc1C(=O)O)c1cc(S(=O)(=O)N2CCCCC2)c(Cl)cc1Cl,.,40.2*,-16.7,13.3,23.5,-7.6,-10.8,19.3
COc1cc(/C=C/C(=O)c2ccc3c(c2)OCCO3)cc(Br)c1OCC(=O)N(C)C,.,37.6*,6.5,46.9,-47.3,12.7,30.6*,20.3
Cc1ccc(CC(=O)Nc2ccncc2)cc1,.,54.7*,49.8,33.5,-5.5,-13.2,-9.2,24.4
O=C(NCc1cccnc1)c1ccc(-c2ccc(F)c(F)c2)c2ccoc12,-12.1,67.7*,.,.,.,-9.1,3.3,49.5*
COc1ccc(-c2cc(C(=O)NN=Cc3ccccc3F)[nH]n2)cc1,.,0.5,.,.,.,.,.,.
COc1ccc(-c2cc(C)no2)cc1S(=O)(=O)N1CCN(c2cccc(C)c2)C(C)C1 (stereo not drawn),.,52.0*,10.6,34.1,-60.1,-6.9,11.3,53.7*
COc1ccc(S[C@]2(C(=O)N3CCCC3)CC(=O)N(C(=O)Nc3ccc(C)c(Cl)c3)[C@@H]2c2ccc(OC)cc2)cc1,.,-10.3,.,.,.,.,.,.
CCOC(=O)c1[nH]c(C)c(C(=O)Nc2ccc(C)c(F)c2)c1C,.,.,-17.5,25.9,-10.8,0.6,.,.
O=C(Nc1ccc(F)cc1)OCc1cn(Cc2ccc(F)cc2F)nn1,.,1.3,.,.,.,.,.,.
CCOC(=O)C1=C(C)N(Cc2ccccc2)C(=O)NC1c1ccccc1OS(=O)(=O)c1ccccc1[N+](=O)[O-] (stereo not drawn),.,46.5*,12.1,24.0,-13.8,1.5,1.3,33.9
Cc1c(/C(O)=C2/C(=O)C(=O)N(CCN3CCOCC3)C2c2ccccn2)cnn1-c1ccccc1 (stereo not drawn),.,99.8*,26.7,10.7,-10.4,0.8,30.9*,39.3*
COc1ccc(C(=O)Nc2ccc(C)c(S(=O)(=O)N3CCCCCC3)c2)cc1,15.7,45.9*,19.1,10.8,-21.6,-8.3,-0.2,19.7
COc1ccc(Cl)cc1C(=O)NNC(=O)c1nn(C)c(=O)c2ccccc12,28.6,22.0,-2.9,-9.5,4.9,30.5,.,.
SMILES,TAG inh,COUP-TFII inh,Gli-Sufu block,Jurkat NFkB inh,697 NFkB inh,H9c2 protect,VP16 Luc counter,NR2F2 inh conf
O=C1NCCN1CCN1CCC(c2cn(-c3ccc(F)cc3)c3ccc(Cl)cc23)CC1,.,43.5*,.,.,.,.,-2.3,7.6
c1ccc(C[n+]2cccc3c4ccccc4ccc32)cc1,.,52.8*,-6.2,26.3,0.5,-19.2,3.0,44.9*
COC(=O)c1ccsc1NS(C)(=O)=O,.,-21.8,.,.,.,.,.,.
CCOC(=O)N1CCN(C(=O)CSCC(=O)Nc2nc(-c3ccc(-c4ccccc4)cc3)cs2)CC1,0.5,68.1*,10.2,30.1,-38.2,-25.2,-101.3,70.5*
O=C(NCc1ccc(C(=O)N2CCCC2)cc1)c1cccc(Br)c1,.,8.1,.,.,.,.,.,.
CCc1ccc(C(=O)Nc2ccc(OC)c(S(=O)(=O)N3CCCCC3)c2)cc1,-15.9,57.8*,-4.7,27.0,1.3,0.4,-2.4,33.9
Cc1cc(N2CCN(CC(C)(C)O)C[C@H]2C)ccc1N1CCN(CC(C)(C)O)[C@H](C)C1,.,3.7,.,.,.,.,.,.
CC(=O)C1=C(C)N(Cc2ccc(Br)cc2)C(=S)NC1c1ccc(F)cc1 (stereo not drawn),.,-4.7,.,.,.,.,.,.
CC(C)CNC(=O)OCc1cn(Cc2c(F)cccc2F)nn1,.,-7.5,.,.,.,.,.,.
COc1cc(O)c(C(CC(=O)N2CCC(C)CC2)c2ccc3c(c2)OCO3)c(OC)c1 (stereo not drawn),.,-6.3,.,.,.,.,.,.
CC(C)(C)c1ccc(S(=O)(=O)N2CCCC(C(=O)N3CCN(Cc4ccccc4)CC3)C2)cc1 (stereo not drawn),.,44.6*,.,.,.,.,5.2,29.4
Cc1ccc(-c2cc(C(=O)Nc3cc(C)ccc3O)no2)cc1,7.1,-5.7,-17.3,.,.,-8.4,.,.
COc1ccc(C2C(C(=O)N3CCC(C)CC3)CC(=O)N2c2ccc(OC)cc2)cc1 (stereo not drawn),.,-9.2,.,.,.,.,.,.
C[C@@H](/C=C/C(=O)OC(C)(C)C)Sc1ccc(C(C)(C)C)cc1,.,-16.6,.,.,.,.,.,.
Cc1c(/C(O)=C2\C(=O)C(=O)N(CCCN(C)C)C2c2ccccc2)cnn1-c1ccccc1 (stereo not drawn),1.3,50.5*,8.7,-13.6,-51.0,4.4,1.3,9.7
COc1ccc(CC2CCN(c3ncnc4sccc34)CC2)cc1,.,68.2*,.,.,.,.,-3.4,58.9*
Cc1ccc(NC(=O)C(C)c2cccc(C(=O)c3ccccc3)c2)cc1O (stereo not drawn),.,48.0*,41.3,23.7,-10.7,-21.5,8.7,33.3
O=C(N/N=C/c1cccnc1)c1ccccc1OCc1ccc(Cl)cc1,.,.,.,8.7,-3.5,.,.,.
C=CCN(CC#CC(=C)C)Cc1ccc(OC)cc1OC,.,-11.2,.,.,.,.,.,.
O=C(Cc1ccc(Cl)cc1)Nc1ccncc1,-7.3,40.2*,19.5,39.6,-3.9,-10.0,-2.9,7.8
